Data taken from PubChem BioAssay AID504806 (National Center for Advancing Translational Sciences (NCATS), 2011).
Activity calls are given as the source filed them. Calls follow the shape of the dose curve; as a rule, active = well fitted activation curve with a large enough effect; inactive = flat fitted curve, though single readings scatter.

Assay: Followup screen of LOPAC molecules that induce DNA re-replication in SW480 adenocarcinoma cells
Details: Hoechst nuclear DNA content imaging, 48 h; series mostly up to 46.1 µM
Source text: NIH Molecular Libraries Probe Production Network [MLPCN] NIH Chemical Genomics Center [NCGC] MLPCN Grant: Fast Track K99 CA136555 Assay Provider: Melvin DePamphilis, NICHD, NIH Assay Overview Eukaryotic cells normally restrict genome duplication to once per cell division. When this process is aberrant, DNA re-replication occurs when cells reinitiate DNA replication before the first round of replication is complete. DNA re-replication induces the DNA damage response, arrests cell proliferation, and triggers apoptosis. The cell cycle components cyclin A, Cdt-1, Cdc6 and geminin are critical regulators of this process and their misregulation results in DNA re-replication in normal and cancer cells. To identify compounds that induce re-replication in normal cells, an image-based assay was used to measure DNA content of nuclei, as detected by the fluorescent DNA binding dye, Hoechst. Cell nuclei were imaged by a fluorescence scanning plate imager and compounds that induce DNA re-replication were identified by the increase of nuclei with elevated fluorescence intensity.
Assay Protocol Summary For screening, 250 cells in 5 uL/well were dispensed into black clear 1536-well plates (Aurora) using a solenoid-based dispenser. Following transfer of 23 nL compound or DMSO vehicle by a pin tool, the plates were incubated 48 hr at 37 C and 5% CO2. After addition of 1 uL/well Hoescht stain, the plates were incubated 40 min at 37 C, 5% CO2 and total intensity of fluorescent objects (nuclei) were enumerated by an Acumen Explorer Ex3 (TTP LabTech) fluorescence scanning plate imager (405 nm excitation, 500-530 nm emission). Keywords: NIH Roadmap, MLPCN, MLI, MLSMR, qHTS, NCGC, DNA replication, cancer

For `CC(C)NP(=O)(NC(C)C)OP(=O)(NC(C)C)NC(C)C`, which Potency is on record?
Its Potency is “inactive”.

With `NCC#Cc1ccccc1` as the compound, how does the Potency read?
The Potency was 7.55 µM (active).

For `COc1cc([C@@H]2c3cc4c(cc3[C@H](O)[C@@H]3COC(=O)[C@H]23)OCO4)cc(OC)c1OC`, which Potency is on record?
The Potency was 0.0239 µM (active).
